The target in experiment [1] is Lysosomal acid glucosylceramidase (Homo sapiens) (UniProt P04062). As to the kind of experiment: Glucocerebrosidase-p2 (AID 348; in the data active means potency below about 10 µM; further: potency means the concentration at half of the fitted maximal effect). The settings on record: purified GBA, blue fluorogenic substrate, 40 min. In outline:
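Compounds titrated from 0.6 nM upwards against 0.2 nM enzyme in pH 5.9 citric acid/KH2PO4, taurocholate, tween-20; blue fluorogenic substrate 80 uM, 40 min room temperature, stopped and read Ex 365/Em 440 for AC50.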

The nature of experiment [2]: AP1 Signaling Pathway (AID 357; active means well fitted curve in either direction with a large enough effect, not every such curve was filed as active;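 further: ME-180 reporter cells stimulated with EGF at its EC50 level; on the % scale 0 is the no-effect control and ±100 the full control effect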). Conditions: ME-180 AP-1-bla reporter, EGF-induced, beta-lactamase ratio, 5 h; at 7.69 µM (top of the series) unless noted. The method, boiled down: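 A ratiometric CCF4 readout (405 nm excitation; 460 and 530 nm emission) quantified AP-1-driven beta-lactamase in ME-180 cells after 5 h with compound and EC50 EGF; AC50 values were derived for activators and inhibitors.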

Experiment [3] has as its target Cytochrome P450 1A2 (Homo sapiens) (UniProt P05177). Description: p450-cyp1a2 (AID 410; calls by dose curve; further: potency means the concentration at half of the fitted maximal effect). Conditions: recombinant CYP1A2, luciferin-ME demethylation, luminescence; series mostly up to 57 µM. In outline: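 Inhibition was calculated relative to 57 uM furafylline (full inhibition). The reaction used human CYP1A2 at 20nM with Luciferin-ME at its Km, 100uM, driven by an NADPH-regenerating system for 60 min at room temperature.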

A short description of experiment [4]: NFAT Signaling Pathway (AID 444; active means well fitted curve in either direction with a large enough effect, not every such curve was filed as active;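 further: carbachol stimulus at about its EC50 of 1 µM final; on the % scale 0 is the no-effect control and ±100 the full control effect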). The settings on record: Jurkat NFAT-bla M1, carbachol, beta-lactamase ratio, 5 h; at 7.69 µM (top of the series) unless noted. The method, boiled down:
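Jurkat cells with NFAT-driven β-lactamase reporter and co-expressed M1 receptor, stimulated with carbachol (final 1 uM, ~EC50), compound titration, 5 h at 37 °C. CCF4 loaded 1 h at RT; 460/530 nm ratio gave %activity and AC50.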

A short description of experiment [5]: Stat Signaling Pathway (AID 446; active means well fitted curve in either direction with a large enough effect, not every such curve was filed as active;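 further: ME-180 cervical cancer cells given 40 pM IL-6 alongside compound; SIE-controlled beta-lactamase reporter measured as 460/530 nm FRET emission ratio; on the % scale 0 is the no-effect control and ±100 the full control effect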). Conditions: ME-180 SIE beta-lactamase reporter, IL-6 stimulated, 5 h; at 7.69 µM (top of the series) unless noted. In outline: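 ME-180 cells carrying a SIE-driven beta-lactamase reporter are stimulated with 40 pM IL-6 for 5 h at 37C in the presence of compound. The 460/530 nm FRET substrate ratio is read after 2.5 h at RT. Data are normalised to 300 pM IL-6 and to 125 nM JAK inhibitor controls.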

The target in experiment [6] is Glucocorticoid receptor (Homo sapiens) (UniProt P04150). Description: GR-GFP Redistribution (AID 450;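 active means compounds whose dose series gives a full or clear partial fitted curve of increased nuclear translocation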; further: potency means the concentration at half of the fitted maximal effect). Conditions: U2OS GR-GFP nuclear translocation, laser cytometry, 2 h.
Chain of Glucocorticoid receptor (Homo sapiens) (P04150 whole entry, looked up): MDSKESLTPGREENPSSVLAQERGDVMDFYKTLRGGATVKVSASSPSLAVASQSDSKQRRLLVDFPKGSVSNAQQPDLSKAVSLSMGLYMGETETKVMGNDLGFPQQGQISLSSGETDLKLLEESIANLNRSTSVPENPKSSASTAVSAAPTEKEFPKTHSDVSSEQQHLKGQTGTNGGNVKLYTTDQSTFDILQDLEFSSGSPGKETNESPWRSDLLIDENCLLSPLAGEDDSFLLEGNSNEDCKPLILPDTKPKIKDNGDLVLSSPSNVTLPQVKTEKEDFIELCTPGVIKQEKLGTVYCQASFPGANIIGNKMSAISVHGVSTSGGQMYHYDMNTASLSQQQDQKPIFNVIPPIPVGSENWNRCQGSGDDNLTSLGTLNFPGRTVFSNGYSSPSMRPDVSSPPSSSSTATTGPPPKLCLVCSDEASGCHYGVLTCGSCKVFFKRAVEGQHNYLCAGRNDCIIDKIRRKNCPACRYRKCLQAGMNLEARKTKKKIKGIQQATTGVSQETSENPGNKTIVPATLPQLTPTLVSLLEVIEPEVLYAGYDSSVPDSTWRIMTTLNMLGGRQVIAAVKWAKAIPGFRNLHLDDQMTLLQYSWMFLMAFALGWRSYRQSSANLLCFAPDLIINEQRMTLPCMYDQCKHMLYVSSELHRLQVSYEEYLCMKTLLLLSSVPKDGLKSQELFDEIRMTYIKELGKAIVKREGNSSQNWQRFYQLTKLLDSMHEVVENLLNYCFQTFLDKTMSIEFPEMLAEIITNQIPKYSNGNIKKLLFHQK
The target is the same in experiment [7]. Description: GR-EFC Redistribution (AID 451; calls by dose curve; further: potency means the concentration at half of the fitted maximal effect). The settings on record: CHO-K1 GR-EFC translocation, beta-gal luminescence, 2 h. The method, boiled down:
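CHO-K1 cells expressing nuclear EA and GR-ED fragments of b-gal; compounds titrated up to 46 uM final, 2 h at 37 C. GR nuclear translocation read as complemented b-gal luminescence after 1 h RT detection.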

The target in experiment [8] is Mitogen-activated protein kinase 10 (Mus musculus) (UniProt Q61831). Description: JNK3 AlphaScreen Assay (AID 530; active means well fitted curve in either direction with a large enough effect, not every such curve was filed as active;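 further: kinase came from lysate of stimulated human HepG2 cells; signal reports phosphorylation of biotinylated GST-cJun 1-79 at Ser73 with 10 µM ATP; on the % scale 0 is the no-effect control and ±100 the full control effect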). Conditions: JNK3 lysate, c-Jun phosphorylation; series mostly up to 57.1 µM. The method, boiled down:
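qHTS format: compounds tested as titrations against IL-1beta/TNF-alpha-activated HepG2 lysate JNK3 with biotin-GST-cJun substrate and 10 uM ATP at room temperature. Loss of anti-phospho-cJun AlphaScreen signal indicates inhibition.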
A general note: In Alpha technology, singlet oxygen from a donor bead excites a nearby acceptor bead.

The target of experiment [9] is 3',5'-cyclic-AMP phosphodiesterase 4B (Homo sapiens) (UniProt Q07343). Description: qHTS Assay for Inhibitors of PDE-IV (AID 607; active means well fitted activation curve with a large enough effect in the main read-out, with a control signal flat, not every such curve was filed as active; further: % of control where 0% means no effect). The settings on record: HEK293 ACTOne CNG channel cells, membrane potential fluorescence; series mostly up to 22.9 µM. The method, boiled down:
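HEK293 ACTOne cells with CNG channel (1000/well), endogenous PDE4; membrane potential dye, compounds up to 22.9 uM final. Fluorescence Ex 535/Em 590; RO 20-1724 (100 uM final) as reference.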
A general note: Quantitative high-throughput screening tests each substance at several concentrations.

Experiment [10] concerns the target Cytochrome P450 3A4 (Homo sapiens) (UniProt P08684). Description: qHTS Assay for Activators of Cytochrome P450 3A4 (AID 885). Further: nearly all actives have a fitted effect of over 65% in size. Conditions: recombinant CYP3A4, Luciferin-PPXE luminescence, 60 min; series mostly up to 57.1 µM. In outline:
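Human CYP3A4 (20 nM) with Luciferin-PPXE at 25 uM (its KM) in 200 mM KPO4; 10 min compound preincubation, then NADPH regeneration and 60 min reaction at RT. Luciferin read by luminescence; normalized to 57 uM ketoconazole full inhibition.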

A short description of experiment [11]: Confirmation and Secondary Assay for Modulators of Hemoglobin Beta Chain Splicing at IVS2 654 locus (AID 910).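 Further: HeLa cells stably carrying EGFP split by mutant beta-globin IVS2-654 intron; % of control where 0% means no effect.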 Conditions: HeLa EGFP-654 splicing reporter, GFP fluorescence, 48 h; series mostly up to 38.3 µM. The method, boiled down:
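HeLa cells stably expressing EGFP interrupted by β-globin IVS2-654 intron, seeded overnight in Opti-MEM/2% FCS, then treated 2 days at 37 °C. Restored splicing read as total peak GFP intensity per well by laser scanning cytometry (488 nm excitation, 500–520 nm emission); 500 nM antisense PNA as control.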

Experiment [12] is described as follows: qHTS Assay for Identification of Small Molecule Agonists for Hypoxia Response Element Signaling Pathway (AID 914; active means well fitted activation curve with a large enough effect in the signal ratio, with a control signal flat, not every such curve was filed as active; the % refers to the signal ratio; further: % of control where 0% means no effect). Conditions: ME-180 (cervical carcinoma) HRE-bla reporter, beta-lactamase ratio, CoCl2, 17 h; activation: stronger effect = higher value. In outline:
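Cells were plated overnight, pin-dosed with compound in a titration series, co-stimulated with EC50 CoCl2 and incubated 17 hours at 37 degrees Celsius. CCF4 substrate was then loaded, and AC50 values came from the 460nm/530nm ratio.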

The nature of experiment [13]: Confirmation and Secondary Assay for Modulators of Hemoglobin Beta Chain Splicing at IVS2 705 locus (AID 930).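 Further: HeLa cells stably expressing the EGFP-705 splicing reporter; % of control where 0% means no effect.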 The settings on record: HeLa EGFP-705 splicing reporter, GFP fluorescence, 48 h; series mostly up to 38.3 µM. In outline: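 Splice-correction reporter: EGFP cDNA split by beta-globin intron 2 bearing the 705 mutation, stably in HeLa. Compound incubation 2 days, 37C; fluorescent objects 5-250 µm summed per well.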

Experiment [14] in a line: qHTS Assay for Lipid Storage Modulators (AID 1519; calls by dose curve). Conditions: Drosophila S3 cells, BODIPY lipid droplet/cell ratio, laser cytometry, cells loaded with oleic acid; for activity change, negative = inhibition: at 57.5 µM (top of the series). In outline: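 Cells seeded at 5,000 per well were treated with compounds over a concentration series and loaded with oleic acid (400 uM, as added). Lipid droplet fluorescence (488 nm excitation, 500-530 nm channel) was read by laser-scanning cytometry and normalized to 20 uM Triacsin C.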

The target of experiment [15] is Ubiquitin carboxyl-terminal hydrolase 1 (Homo sapiens) (UniProt O94782). Description: Inhibitors of USP1/UAF1: Pilot qHTS (AID 504865). Further: nearly all actives have a fitted effect of over 35% in size. Further: potency means the concentration at half of the fitted maximal effect. Conditions: purified USP1/UAF1, Ub-rhodamine cleavage fluorescence; series mostly up to 54.9 µM. The method, boiled down: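 1nM USP1/UAF1 + cpd, 15 min RT; start w/ Ub-Rho 150nM final; kinetic FL 480/540 nm, 6 reads q60 s. Buffer 50mM HEPES pH 7.8, 0.5mM EDTA, 1mM TCEP, 0.01% Tween-20, 0.1 mg/ml BSA.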
Chain of Ubiquitin carboxyl-terminal hydrolase 1 (Homo sapiens) (O94782 whole entry, looked up): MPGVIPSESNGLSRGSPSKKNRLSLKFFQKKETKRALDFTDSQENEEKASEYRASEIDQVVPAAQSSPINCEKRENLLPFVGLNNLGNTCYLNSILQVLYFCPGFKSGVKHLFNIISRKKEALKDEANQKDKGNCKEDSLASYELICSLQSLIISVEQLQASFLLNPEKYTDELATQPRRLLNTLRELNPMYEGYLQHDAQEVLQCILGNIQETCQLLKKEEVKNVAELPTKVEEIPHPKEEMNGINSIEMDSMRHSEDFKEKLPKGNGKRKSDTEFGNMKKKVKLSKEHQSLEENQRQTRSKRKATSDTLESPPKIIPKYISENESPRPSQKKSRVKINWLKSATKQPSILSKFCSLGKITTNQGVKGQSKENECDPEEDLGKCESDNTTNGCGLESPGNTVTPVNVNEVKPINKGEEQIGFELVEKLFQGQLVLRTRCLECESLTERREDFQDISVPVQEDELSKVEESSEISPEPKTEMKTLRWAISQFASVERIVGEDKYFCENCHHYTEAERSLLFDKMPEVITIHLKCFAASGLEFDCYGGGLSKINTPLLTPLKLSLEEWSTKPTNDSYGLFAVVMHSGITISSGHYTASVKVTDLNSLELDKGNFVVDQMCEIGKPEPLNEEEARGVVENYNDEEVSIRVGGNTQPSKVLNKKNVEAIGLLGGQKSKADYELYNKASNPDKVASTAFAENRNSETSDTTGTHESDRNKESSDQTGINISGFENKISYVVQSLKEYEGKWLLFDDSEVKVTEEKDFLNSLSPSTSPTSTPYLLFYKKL

Experiment [16] can be described thus: Primary qHTS for small molecule stabilizers of the endoplasmic reticulum resident proteome: Secreted ER Calcium Modulated Protein (SERCaMP) assay (AID 1508630). Further: on the % scale 0 is the no-effect control and ±100 the full control effect. Conditions: SH-SY5Y GLuc-SERCaMP (Gaussia luciferase released on ER calcium loss) secretion, thapsigargin, luminescence; series mostly up to 38.4 µM. In outline:
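GLuc-SERCaMP-expressing SH-SY5Y cells, pretreated 16 h with compound, are challenged with thapsigargin to empty ER calcium stores; after 4 h, coelenterazine is added directly to the medium and luminescence is imaged.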

Experiment [17] has as its target Cytochrome P450 3A4 (Homo sapiens) (UniProt P08684). As to the kind of experiment: qHTS Assay for Inhibitors and Substrates of Cytochrome P450 3A4 (AID 884). Further: potency means the concentration at half of the fitted maximal effect; nearly all actives have a fitted effect of over 50% in size. The settings on record: recombinant CYP3A4, Luciferin-PPXE luminescence; series mostly up to 57.1 µM. In outline: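 20 nM human CYP3A4 with 25 uM Luciferin-PPXE (at KM) in 200 mM KPO4, preincubated 10 min with compound; NADPH regeneration started a 60 min RT reaction. Luciferin detected by luminescence, normalized to 57 uM ketoconazole as full inhibition.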

Experiment [18] concerns the target Cytochrome P450 2C19 (Homo sapiens) (UniProt P33261). Description: qHTS Assay for Inhibitors and Substrates of Cytochrome P450 2C19 (AID 899). Further: potency means the concentration at half of the fitted maximal effect; nearly all actives have a fitted effect of over 60% in size. Conditions: recombinant CYP2C19, luciferin-H EGE luminescence; series mostly up to 57.1 µM. In outline:
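5 nM human CYP2C19 with 10uM Luciferin-H EGE (at KM) in 50mM KPO4, compound preincubated 10 min at 37C, then NADPH regeneration for 60 min at 37C. Luciferin read by luminescence after detection reagent; normalized to 57uM ketoconazole as full inhibition.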

Where [19] appears, read: measured here: cell count channel max response.
Where [20] appears, read: measured here: lipid channel max response.

The structures appear in SMILES notation. Results filed as inconclusive are left out. Calls of active or inactive are those of the source. Unless noted, the call rests on the fitted dose curve; in most records, active means well fitted curve in the direction sought with a large enough effect; inconclusive means small, poorly fitted or top-dose-only effect, or another doubt; inactive means no such curve, though single readings can be large; an effect the other way counts as inactive or inconclusive.

Chain of Cytochrome P450 1A2 (Homo sapiens) (P05177 whole entry, looked up): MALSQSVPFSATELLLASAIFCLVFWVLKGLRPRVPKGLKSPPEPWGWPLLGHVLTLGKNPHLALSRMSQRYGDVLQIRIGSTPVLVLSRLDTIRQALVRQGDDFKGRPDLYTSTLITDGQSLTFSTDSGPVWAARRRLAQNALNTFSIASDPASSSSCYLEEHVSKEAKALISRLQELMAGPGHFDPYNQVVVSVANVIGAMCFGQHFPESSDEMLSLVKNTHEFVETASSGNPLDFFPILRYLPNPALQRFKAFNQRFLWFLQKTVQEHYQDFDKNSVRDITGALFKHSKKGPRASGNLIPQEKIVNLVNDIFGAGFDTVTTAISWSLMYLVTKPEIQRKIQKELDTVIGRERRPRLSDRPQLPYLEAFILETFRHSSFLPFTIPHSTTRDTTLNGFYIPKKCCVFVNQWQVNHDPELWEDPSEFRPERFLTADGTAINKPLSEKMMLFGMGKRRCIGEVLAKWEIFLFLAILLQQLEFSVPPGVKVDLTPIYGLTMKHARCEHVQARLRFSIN
Chain of Cytochrome P450 3A4 (Homo sapiens) (P08684 whole entry, looked up): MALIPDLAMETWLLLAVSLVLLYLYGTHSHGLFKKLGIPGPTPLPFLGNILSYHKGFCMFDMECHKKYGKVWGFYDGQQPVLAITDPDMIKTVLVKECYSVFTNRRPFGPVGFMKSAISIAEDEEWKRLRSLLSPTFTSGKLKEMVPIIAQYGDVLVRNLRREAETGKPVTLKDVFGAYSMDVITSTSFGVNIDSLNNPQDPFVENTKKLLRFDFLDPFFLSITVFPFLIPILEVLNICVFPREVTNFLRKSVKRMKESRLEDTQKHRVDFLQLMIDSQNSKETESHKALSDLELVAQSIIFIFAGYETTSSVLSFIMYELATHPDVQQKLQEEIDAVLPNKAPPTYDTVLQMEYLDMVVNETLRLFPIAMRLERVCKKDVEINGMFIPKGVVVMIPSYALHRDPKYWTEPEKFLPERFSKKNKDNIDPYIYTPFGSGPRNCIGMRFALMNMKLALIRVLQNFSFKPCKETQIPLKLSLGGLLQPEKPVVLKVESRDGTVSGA
Chain of Lysosomal acid glucosylceramidase (Homo sapiens) (P04062 whole entry, looked up): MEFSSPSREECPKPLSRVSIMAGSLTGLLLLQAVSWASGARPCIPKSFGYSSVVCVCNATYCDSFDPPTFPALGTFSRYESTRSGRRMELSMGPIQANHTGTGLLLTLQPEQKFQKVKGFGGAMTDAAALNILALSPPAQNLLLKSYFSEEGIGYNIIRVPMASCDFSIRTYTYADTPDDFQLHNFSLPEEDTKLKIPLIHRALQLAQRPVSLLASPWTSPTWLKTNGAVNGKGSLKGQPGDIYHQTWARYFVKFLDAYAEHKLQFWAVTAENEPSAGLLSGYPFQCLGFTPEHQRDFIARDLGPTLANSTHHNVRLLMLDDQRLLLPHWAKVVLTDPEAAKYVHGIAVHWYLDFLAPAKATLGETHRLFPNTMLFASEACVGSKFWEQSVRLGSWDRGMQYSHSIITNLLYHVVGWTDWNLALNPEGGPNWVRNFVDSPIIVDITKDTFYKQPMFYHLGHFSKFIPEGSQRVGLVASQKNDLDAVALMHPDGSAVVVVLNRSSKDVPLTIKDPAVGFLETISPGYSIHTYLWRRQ
Chain of 3',5'-cyclic-AMP phosphodiesterase 4B (Homo sapiens) (Q07343 whole entry, looked up): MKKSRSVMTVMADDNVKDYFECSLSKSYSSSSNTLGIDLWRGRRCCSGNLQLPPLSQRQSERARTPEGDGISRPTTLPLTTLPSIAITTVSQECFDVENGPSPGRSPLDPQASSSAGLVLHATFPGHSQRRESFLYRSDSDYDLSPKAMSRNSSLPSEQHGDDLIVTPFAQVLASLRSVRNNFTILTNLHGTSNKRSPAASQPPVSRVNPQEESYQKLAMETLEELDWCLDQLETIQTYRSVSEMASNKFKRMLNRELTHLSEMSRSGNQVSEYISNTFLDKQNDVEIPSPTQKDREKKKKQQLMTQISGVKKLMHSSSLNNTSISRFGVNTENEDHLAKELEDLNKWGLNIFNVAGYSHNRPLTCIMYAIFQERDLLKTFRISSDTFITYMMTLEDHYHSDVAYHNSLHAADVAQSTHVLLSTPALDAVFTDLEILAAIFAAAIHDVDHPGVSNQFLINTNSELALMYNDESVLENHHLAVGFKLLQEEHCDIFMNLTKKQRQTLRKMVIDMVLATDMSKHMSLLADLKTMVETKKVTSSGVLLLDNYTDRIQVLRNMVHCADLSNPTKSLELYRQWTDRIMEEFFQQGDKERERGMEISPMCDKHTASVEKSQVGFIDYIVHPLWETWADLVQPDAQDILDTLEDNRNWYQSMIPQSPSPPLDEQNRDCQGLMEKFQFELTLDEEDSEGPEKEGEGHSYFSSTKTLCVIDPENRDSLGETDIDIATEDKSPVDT
Chain of Cytochrome P450 2C19 (Homo sapiens) (P33261 whole entry, looked up): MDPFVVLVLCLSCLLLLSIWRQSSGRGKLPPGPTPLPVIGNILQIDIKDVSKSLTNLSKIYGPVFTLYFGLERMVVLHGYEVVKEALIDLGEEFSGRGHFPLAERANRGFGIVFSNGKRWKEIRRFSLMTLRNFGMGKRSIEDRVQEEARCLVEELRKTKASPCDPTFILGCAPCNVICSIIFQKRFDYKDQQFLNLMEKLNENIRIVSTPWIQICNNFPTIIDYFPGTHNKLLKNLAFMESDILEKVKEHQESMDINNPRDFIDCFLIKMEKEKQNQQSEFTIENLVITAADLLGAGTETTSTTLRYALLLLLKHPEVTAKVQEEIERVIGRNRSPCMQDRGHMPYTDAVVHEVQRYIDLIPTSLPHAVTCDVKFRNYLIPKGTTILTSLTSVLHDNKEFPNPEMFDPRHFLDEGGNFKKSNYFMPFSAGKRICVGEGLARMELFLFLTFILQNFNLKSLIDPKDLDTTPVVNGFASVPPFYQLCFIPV

As to `COCCNc1nc(-c2ccccc2CN(C)C)nc2ccccc12`, the Potency is > 11.4 µM (inactive) in experiment [1], 10 µM (active) in [3], > 46 µM (inactive) in experiment [6] and > 46 µM (inactive) in experiment [7]. In addition, the activity change, negative = inhibition in experiment [2] was 4.08% (inactive); in experiment [4] it was -0.773% (inactive); in experiment [14], 3.16% (inactive). Also, the activity, negative = inhibition in experiment [5] was 10% (inactive). Further, the molecule was classed as inactive in experiment [8], in experiment [11] and in experiment [13]. The Potency result in [9], in experiment [10], in experiment [15] and in experiment [16] was “inactive” each time. Moreover, the activation in [12] is 2.67% (inactive). For the same molecule, the max response in experiment [14] (setting [19]) came out at 2.38%; in [14] (setting [20]) it was 6.21%.
As for `COc1ccccc1CNc1ccnc(-c2ccoc2)n1`, the Potency is > 11.4 µM (inactive) in [1]; 1.58 µM (active) in experiment [3]; > 46 µM (inactive) in experiment [6]; > 46 µM (inactive) in [7]; 2.51 µM (active) in experiment [17]; 7.94 µM (active) in experiment [18]. Further, the Potency in experiment [15] was 50.1 µM (active). The results for the activity change, negative = inhibition in experiment [2], in experiment [4] and in experiment [14] were -2.58% (inactive), -21% (inactive) and 8.47% (inactive), respectively. Further, the activity, negative = inhibition in [5] is -4.66% (inactive). For the same molecule, the outcome in [8], in experiment [11] and in experiment [13] was inactive. Further, the Potency result in experiment [10] and in [16] was “inactive” in each case. Also, the max response in [14] (setting [19]) was -15.1%; in experiment [14] (setting [20]), 2.83%.
For the molecule `c1nc(NC2CCNCC2)c2cc(-c3ccc4c(c3)OCO4)ccc2n1`, the Potency in experiment [1] is > 11.4 µM (inactive); in [3] it was 12.6 µM (active); in experiment [6] it was > 46 µM (inactive); in [7] it was > 46 µM (inactive). Besides, the values for the activity change, negative = inhibition in experiment [2], in experiment [4] and in [14] were 7.44% (inactive), 15.7% (inactive) and 6.44% (inactive), respectively. Moreover, the activity, negative = inhibition in [5] was 2.23% (inactive). The call in experiment [8], in [11] and in [13] was inactive. Further, the Potency result in experiment [9], in experiment [10], in [15] and in experiment [16] was “inactive” each time. The max response in experiment [14] (setting [19]) was 1.52%; in experiment [14] (setting [20]), 6.41%.
